Experimental data as given in PubChem BioAssay (Tox21).
Records with an inconclusive call do not appear. Values without a mark were called inactive. Activity calls are given as the source filed them. Calls come from the whole dose curve.

Experiment: qHTS assay for small molecule disruptors of the mitochondrial membrane potential - cell viability (AID 720634);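 note: human HepG2 liver cancer cells; nearly all actives have a fitted effect of over 20% in size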
Details: HepG2 viability, ATP luminescence (CellTiter-Glo), 1 h; series mostly up to 83.2 µM; activity change, negative = cytotoxicity: at the top concentration
Source text: U.S. Tox21 Program National Center for Advancing Translational Sciences [NCATS] NIH Chemical Genomics Center [NCGC] U.S. Environmental Protection Agency [EPA] National Institutes of Environmental Health Sciences [NIEHS] National Toxicology Program [NTP] U.S. Food and Drug Administration [FDA] Tox21 Assay Overview: Mitochondrial membrane potential (MMP), one of the parameters for mitochondrial function, is generated by mitochondrial electron transport chain that creates an electrochemical gradient by a series of redox reactions. This gradient drives the synthesis of ATP, a crucial molecule for various cellular processes. Measuring MMP in living cells is commonly used to assess the effect of chemicals on mitochondrial function; decreases in MMP can be detected using lipophilic cationic fluorescent dyes. […] The dye accumulates in the mitochondria of healthy cells as aggregates, with red fluorescence. The mitochondrial potential decreases and the dye could not accumulate in the mitochondria and remains in the cytoplasm in monomers, with green fluorescence. In addition to the mitochondrial potential assay, these cells were also used to test the cytotoxicity by determining the cell viability in the culture based on the quantitation of ATP present. The cytotoxicity was measured in the same assay well of MMP assay.
Tox21 Assay Protocol Summary: 2,000 HepG2 cells in 5 uL/well were dispensed into black, clear-bottom 1536-well plates using a Multidrop Combi (Thermo Scientific) dispenser. The assay plates were incubated for an overnight at 37 C to allow cells to attach to the wells, followed by the transfer of 23 nL compound or DMSO vehicle by a pin tool (Kalypsys). The plates were incubated for 1 hr at 37 C and 5% CO2, followed by the addition of 5 uL of 2X m-MPI dye into each well using Flying Reagent Dispenser (Aurora Discovery) and then CellTiter-Glo reagent was added at 4 uL/well and incubated 30 min at room temperature. Then luminescence intensity was quantified on a ViewLux CCD-based plate reader.
% is set by controls: 0 for no effect and ±100 for the full control effect.

SMILES	activity change, negative = cytotoxicity	outcome
CC(C(=O)O)c1ccc2c(c1)CC(=O)c1ccccc1S2 (stereo not given)	5.33%	
C[C@H](CCC(=O)O)[C@H]1CC[C@H]2[C@@H]3C(=O)C[C@@H]4CC(=O)CC[C@]4(C)[C@H]3CC(=O)[C@]12C	12.9%	
CCO[Si](CCCS)(OCC)OCC	8.22%	
O=C(O)c1cc(Cl)cc([N+](=O)[O-])c1Cl	9.56%	
CCOC(=O)CC(=O)c1ccccc1	-1.82%	
On1nnc2ccccc21	-6.31%	
CC(=O)NCc1c(I)c(NC(C)=O)c(I)c(C(=O)O)c1I	55.4%	
CCC(CC)CO	-1.24%	
CN(C)CCOCCO	-4.74%	
C[Si](C)(C)C	-7.92%	
CC1=C(C(=O)O)N2C(=O)[C@@H](NC(=O)[C@H](N)c3ccc(O)cc3)[C@H]2SC1	8.31% [at 39.1 µM]	
CC(=O)c1sc(C)nc1C	5.69%	
O=C1c2ccccc2C(=O)c2cc(S(=O)(=O)O)ccc21	-8.32% [at 95.3 µM]	
COC(=O)C1CC(=O)C(C(=O)OC)CC1=O (stereo not given)	10.5% [at 8.08 µM]	
O=S(=O)(O)c1cc(O)c2ccc(Nc3ccccc3)cc2c1	-2.32%	
O=C1O[C@@H]2[C@@H](O)[C@H](O)O[C@@H]2[C@H]1O		inactive
CCN(C)C(=O)Oc1cccc([C@H](C)N(C)C)c1	-2.36%	
CC(=O)CCCCn1c(=O)c2c(ncn2C)n(C)c1=O	16.2% [at 39.1 µM]	
COCCOCCOCCOCCOCCO	-10.1%	
COc1nccnc1NS(=O)(=O)c1ccc(N)cc1	5.62%	

SMILES	activity change, negative = cytotoxicity	outcome
CC(C)NCC(O)COc1ccc(COCCOC(C)C)cc1 (stereo not given)		inactive
COc1cc2c(cc1OC)[C@@H]1CC(=O)[C@@H](CC(C)C)CN1CC2	25%	
COc1ccc2c(c1)C(=O)N(CCc1ccc(S(=O)(=O)NC(=O)NC3CCCCC3)cc1)C(=O)C2(C)C	2.84% [at 39.1 µM]	
Oc1cn2c(n1)Nc1ccc(Cl)c(Cl)c1C2		inactive
CCOc1cc([N+](=O)[O-])c(OCC)cc1N1CCOCC1	-5.63%	
FC(F)(F)c1ccccc1-n1ccnc1	12.1%	
COCCOC(=O)C1=C(C)NC(C)=C(C(=O)OC(C)C)C1c1cccc([N+](=O)[O-])c1 (stereo not given)	-25.9%	
CC(CO)c1ccccc1 (stereo not given)	15%	
C=Cc1ccccn1	-16.5% [at 95.3 µM]	
C[C@@H]1O[C@@H](O[C@@H]2[C@@H](O)[C@H](OCCc3ccc(O)c(O)c3)O[C@H](CO[C@@H]3O[C@H](CO)[C@@H](O)[C@H](O)[C@H]3O)[C@H]2OC(=O)/C=C/c2ccc(O)c(O)c2)[C@H](O)[C@H](O)[C@H]1O	-6.81%	
CCCCCCOC(=O)CC	4.72%	
C=COCCOCCOCCOC=C	10.3%	
CC[C@H](C)C(=O)O[C@H]1C[C@H](O)C=C2C=C[C@H](C)[C@H](CC[C@@H](O)C[C@@H](O)CC(=O)O)[C@H]21		inactive
NS(=O)(=O)c1ccc(NC(=O)CCC(=O)O)cc1	9.29%	
CC(=O)/C=C/C1C(C)=CCC(C)C1(C)C (stereo not given)	-18.4%	
CC(CN)CC(C)(C)CCN (stereo not given)	5.54% [at 95.3 µM]	
C=C(C)C(=O)OCCNC(C)(C)C	6.19%	
Nc1ccc([N+](=O)[O-])c(N)c1	-3.79%	
O=C(O)Cc1cn(-c2ccccc2)nc1-c1ccc(Cl)cc1	-3.87%	
CCCCCCCCCCl	4.14% [at 95.3 µM]	
